The source made the active and inactive calls. The calls were made as follows: active = hit-call score of the fitted dose curve at least 0.9, where 1 is the maximum; inactive = score below 0.9.
Legend:
[1] = target: Transcription factor E2F1 (Homo sapiens) (UniProt Q01094); test: ATG_E2F_CIS: Attagene CIS-FACTORIAL HepG2 Assay for human E2F Transcription Factor 1 (AID 2282935); conditions: HepG2 Attagene cis-reporter, E2F reporter RNA transcripts; actives raise or lower the signal
Procedure, shortened: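 HepG2 cells transiently transfected with multiplexed cis-element reporter units, dosed for 24 h. Reporter mRNA measured by RT-PCR, 6-FAM primer-extension labeling, HpaI digestion and capillary electrophoresis; bidirectional fit versus DMSO baseline.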

[2] = ATG_E_Box_CIS: Attagene CIS-FACTORIAL HepG2 Assay for human Enhancer Box (E-box) (AID 2282936); conditions: HepG2 E-box cis-reporter transcription, actives raise or lower the signal
Procedure, shortened: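 HepG2 cells transiently transfected with multiplexed cis-element reporter units sensing endogenous transcription factor activity; 24 h compound exposure. Reporter mRNA measured by RT-PCR, 6-FAM primer extension, HpaI digestion and capillary electrophoresis; bidirectional fit versus DMSO.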

[3] = ATG_M_61_CIS: Attagene CIS-FACTORIAL HepG2 Assay for M61 Transcription Factor (Internal Marker) (AID 2282937); conditions: HepG2 Attagene CIS-FACTORIAL M61 internal marker reporter; actives raise or lower the signal
Procedure, shortened: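 Background-control endpoint: HepG2 cells with cis-regulated reporter constructs, 24 h exposure, reporter mRNA detected via fluorescent primer extension and capillary electrophoresis; values from bidirectional fitting with DMSO baseline.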

[4] = ATG_M_19_CIS: Attagene CIS-FACTORIAL HepG2 Assay for M19 Transcription Factor (Internal Marker) (AID 2282939); conditions: HepG2 Attagene CIS-FACTORIAL M19 internal marker reporter; actives raise or lower the signal
Procedure, shortened: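 Readout: fluorescent reporter-transcript fragments by capillary electrophoresis after RT-PCR. Human HepG2 liver cells carried transfected MRTU constructs reporting endogenous transcription-factor activity; exposure 24 h. Gain or loss of signal fitted relative to DMSO.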

[5] = ATG_Ets_CIS: Attagene CIS-FACTORIAL HepG2 Assay for human Erythroblast Transformation Specific (ETS) (AID 2282941); conditions: HepG2 ETS cis-reporter transcription, actives raise or lower the signal
Procedure, shortened: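 Human HepG2 hepatoma cells were transiently transfected with promoter-driven reporter constructs and treated for 24 hours. Reporter transcripts were quantified by RT-PCR with fluorescent primer extension; bidirectional curve fitting used DMSO as reference.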

[6] = target: Hepatocyte nuclear factor 3-beta (Homo sapiens) (UniProt Q9Y261); test: ATG_FoxA2_CIS: Attagene CIS-FACTORIAL HepG2 Assay for human Forkhead box A2 (FOXA2) (AID 2282942); conditions: HepG2 cis-reporter transcription factor activity, 24 h; actives raise or lower the signal
Procedure, shortened: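 Measured: reporter mRNA induction or loss in HepG2 transiently carrying multiple cis-regulated reporter units, 24 h after dosing. Quantified by RT-PCR plus capillary electrophoresis, normalised to DMSO.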

[7] = ATG_FoxO_CIS: Attagene CIS-FACTORIAL HepG2 Assay for human Forkhead box O (FoxO) (AID 2282943); conditions: HepG2 Attagene cis-reporter, FoxO element, mRNA; actives raise or lower the signal
Procedure, shortened: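 HepG2 cells transiently transfected with cis-promoter-driven multiple reporter transcription units; 24 h after chemical dosing, reporter mRNA quantified by RT-PCR, fluorescent primer extension, HpaI digestion and capillary electrophoresis. Bidirectional fitting versus DMSO baseline.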

[8] = ATG_GLI_CIS: Attagene CIS-FACTORIAL HepG2 Assay for human Zinc Finger Protein GLI1 (AID 2282945); conditions: HepG2, Attagene cis-factorial reporter mRNA, GLI element; actives raise or lower the signal
Procedure, shortened: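 HepG2 cells transiently transfected with cis-promoter multiplexed reporter units report endogenous transcription factor activity. After 24 h chemical exposure, reporter mRNA was quantified by RT-PCR, 6-FAM labelling, HpaI digestion and capillary electrophoresis, with bidirectional fitting against DMSO.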

[9] = ATG_GRE_CIS: Attagene CIS-FACTORIAL HepG2 Assay for human Glucocorticoid Response Elements (GRE) (AID 2282947); conditions: HepG2 GRE cis-reporter, Attagene multiplex mRNA; actives raise or lower the signal
Procedure, shortened: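 HepG2 cells transiently transfected with multiple cis-promoter reporter units measure endogenous TF activity; 24 h compound exposure. Reporter mRNA quantified by RT-PCR, FAM labelling, HpaI digestion and capillary electrophoresis; bidirectional fit vs DMSO baseline.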

[10] = ATG_M_32_CIS: Attagene CIS-FACTORIAL HepG2 Assay for M32 Transcription Factor (Internal Marker) (AID 2282949); conditions: HepG2 Attagene cis-factorial M32 reporter, mRNA; actives raise or lower the signal;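 also: background control marker of the multiplexed CIS panel rather than a real target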
Procedure, shortened: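 Following 24 h chemical exposure of HepG2 cells transiently expressing cis-promoter reporter constructs, reporter transcript levels were determined by RT-PCR with fluorescent labelling and capillary electrophoresis, then fitted bidirectionally against DMSO.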

[11] = target: Hypoxia-inducible factor 1-alpha (Homo sapiens) (UniProt Q16665); test: ATG_HIF1a_CIS: Attagene CIS-FACTORIAL HepG2 Assay for human Hypoxia Inducible Factor 1 (HIF1A) (AID 2282951); conditions: HepG2 Attagene cis-factorial HIF1a reporter transcription; actives raise or lower the signal
Procedure, shortened: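 Dosed 24 h, transfected HepG2 cells yielded total RNA whose reporter transcripts were RT-PCR-amplified and sized by capillary electrophoresis using fluorescent labelling; DMSO defined baseline, with gain and loss of signal both fitted.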

[12] = target: Hepatocyte nuclear factor 6 (Homo sapiens) (UniProt Q9UBC0); test: ATG_HNF6_CIS: Attagene CIS-FACTORIAL HepG2 Assay for human Hepatocyte Nuclear Factor 6 (HNF6) (AID 2282952); conditions: HepG2 Attagene cis-factorial HNF6 reporter transcription; actives raise or lower the signal
Procedure, shortened: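 Reporter mRNA induction or loss in HepG2 after 24 h exposure; transient cis-MRTU transfection; fragments quantified by capillary electrophoresis; bidirectional analysis, DMSO as negative control.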

[13] = target: Heat shock factor protein 1 (Homo sapiens) (UniProt Q00613); test: ATG_HSE_CIS: Attagene CIS-FACTORIAL HepG2 Assay for human Heat Shock Transcription Factor 1 (HSE) (AID 2282953); conditions: HepG2 HSE cis-reporter, Attagene RNA transcription; actives raise or lower the signal
Procedure, shortened: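 Read-out: fluorescence of reporter-specific RT-PCR fragments separated by capillary electrophoresis. HepG2 carrying transfected cis-element reporter units; 24 h dosing; activity fitted in both directions relative to DMSO baseline.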

[14] = ATG_MRE_CIS: Attagene CIS-FACTORIAL HepG2 Assay for human Metal Responsive Element (MRE) (AID 2282954); conditions: HepG2 MRE cis-reporter transcription, Attagene multiplex; actives raise or lower the signal
Procedure, shortened: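 HepG2 cells transiently transfected with multiple cis-element reporter units measure endogenous MTF1-driven transcription. After 24 h compound exposure, reporter mRNA is quantified by RT-PCR with 6-FAM labelling, HpaI digestion and capillary electrophoresis; bidirectional fits versus DMSO.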

[15] = ATG_EGR_CIS: Attagene CIS-FACTORIAL HepG2 Assay for human Early Growth Response 1 (EGR1) (AID 2282938); conditions: HepG2 Attagene CIS-FACTORIAL EGR reporter mRNA; actives raise or lower the signal
Procedure, shortened: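 Endpoint derived by bidirectional fitting versus DMSO vehicle. Method: cis-promoter reporter units transfected into HepG2, 24 h dosing, RNA isolation, RT-PCR with 6-FAM primer extension and HpaI digestion, then capillary electrophoresis fluorescence detection.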

[16] = ATG_GATA_CIS: Attagene CIS-FACTORIAL HepG2 Assay for human GATA Binding Protein (AID 2282944); conditions: HepG2 GATA cis-element reporter, Attagene multiplex mRNA; actives raise or lower the signal
Procedure, shortened: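 Read-out: fluorescent reporter mRNA fragments resolved by capillary electrophoresis after RT-PCR. Human liver HepG2 cells carried transiently transfected cis-regulated reporter constructs; chemicals incubated 24 h; gain or loss of signal fitted relative to DMSO.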

[17] = target: Bile acid receptor (Homo sapiens) (UniProt Q96RI1); test: ATG_IR1_CIS: Attagene CIS-FACTORIAL HepG2 Assay for human Nuclear Receptor Subfamily 1 Group H Member 4 (NR1H4), IR1 submotif (AID 2282946); conditions: IR1 reporter transcription, actives raise or lower the signal
Procedure, shortened: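 Transient MRTU transfection, HepG2; 24 h dosing; RNA → RT-PCR → 6-FAM primer extension → HpaI digest → capillary electrophoresis fluorescence. Gain/loss of signal fitted relative to DMSO.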

[18] = ATG_ISRE_CIS: Attagene CIS-FACTORIAL HepG2 Assay for human Interferon Regulatory Factor 1 (IRF1) binding to an Interferon-Stimulated Response Element (ISRE) (AID 2282948); conditions: HepG2 ISRE cis-reporter (Attagene), mRNA transcription readout; actives raise or lower the signal
Procedure, shortened: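 Cell-based cis-reporter assay; HepG2; 24 h exposure; reporter mRNA by RT-PCR plus capillary electrophoresis fluorescence; activity in either direction scored relative to DMSO.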

[19] = ATG_M_06_CIS: Attagene CIS-FACTORIAL HepG2 Assay for M06 Transcription Factor (Internal Marker) (AID 2282950); conditions: HepG2 Attagene CIS-FACTORIAL M06 internal marker reporter; actives raise or lower the signal
Procedure, shortened: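 Terse: HepG2, transient MRTU transfection (FuGene 6), 24 h dosing; total RNA, oligo(dT) RT, PCR, FAM label, HpaI cut, capillary electrophoresis; bidirectional fit vs DMSO baseline; background-control endpoint.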

[20] = ATG_ERE_CIS: Attagene CIS-FACTORIAL HepG2 Assay for Estrogen Response Element (ERE) (AID 2282940); conditions: HepG2 ERE cis-reporter, Attagene RNA transcript; actives raise or lower the signal
Procedure, shortened: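 Readout: reporter mRNA induction by RT-PCR, FAM-labelled primer extension, HpaI digestion and capillary electrophoresis, 24 h after dosing transfected HepG2 cells. Endogenous transcription factors act on cis-element-regulated reporters. Gain or loss fitted against DMSO.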

Measured: AC50

Chain of Hypoxia-inducible factor 1-alpha (Homo sapiens) (Q16665 whole entry, looked up): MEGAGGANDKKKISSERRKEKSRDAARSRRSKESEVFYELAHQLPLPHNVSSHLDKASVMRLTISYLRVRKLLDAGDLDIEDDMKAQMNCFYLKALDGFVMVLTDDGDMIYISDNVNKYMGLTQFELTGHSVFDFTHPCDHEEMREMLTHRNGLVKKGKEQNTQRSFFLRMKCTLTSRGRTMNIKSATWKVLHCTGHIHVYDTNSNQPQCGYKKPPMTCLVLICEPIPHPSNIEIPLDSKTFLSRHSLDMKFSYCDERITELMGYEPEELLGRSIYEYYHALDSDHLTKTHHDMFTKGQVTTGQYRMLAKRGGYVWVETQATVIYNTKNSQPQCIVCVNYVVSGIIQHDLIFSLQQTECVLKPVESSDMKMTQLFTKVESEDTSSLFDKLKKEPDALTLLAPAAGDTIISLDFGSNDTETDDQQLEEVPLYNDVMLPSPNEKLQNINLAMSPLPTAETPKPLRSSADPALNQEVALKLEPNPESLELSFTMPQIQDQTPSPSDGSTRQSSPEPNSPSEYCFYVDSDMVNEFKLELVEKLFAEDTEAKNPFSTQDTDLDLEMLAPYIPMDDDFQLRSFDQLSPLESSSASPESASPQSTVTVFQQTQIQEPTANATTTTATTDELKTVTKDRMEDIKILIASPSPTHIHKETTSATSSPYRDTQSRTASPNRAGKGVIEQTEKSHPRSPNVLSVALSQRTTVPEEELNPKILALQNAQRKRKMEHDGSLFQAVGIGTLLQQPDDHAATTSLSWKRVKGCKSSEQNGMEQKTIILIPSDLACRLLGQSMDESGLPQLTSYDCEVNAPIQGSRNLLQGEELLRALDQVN
Chain of Hepatocyte nuclear factor 3-beta (Homo sapiens) (Q9Y261 whole entry, looked up): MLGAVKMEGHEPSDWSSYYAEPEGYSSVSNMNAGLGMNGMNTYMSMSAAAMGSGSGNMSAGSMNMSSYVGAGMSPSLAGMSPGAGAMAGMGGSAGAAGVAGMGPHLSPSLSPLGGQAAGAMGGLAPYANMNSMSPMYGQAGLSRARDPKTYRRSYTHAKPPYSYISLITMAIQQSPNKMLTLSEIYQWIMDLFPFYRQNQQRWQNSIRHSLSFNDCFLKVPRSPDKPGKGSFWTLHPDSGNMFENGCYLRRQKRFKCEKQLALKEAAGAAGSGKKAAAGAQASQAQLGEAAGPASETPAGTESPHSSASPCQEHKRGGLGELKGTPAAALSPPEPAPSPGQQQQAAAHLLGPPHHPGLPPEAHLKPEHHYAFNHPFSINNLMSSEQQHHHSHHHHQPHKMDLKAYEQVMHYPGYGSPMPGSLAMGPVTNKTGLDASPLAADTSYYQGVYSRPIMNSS
Chain of Heat shock factor protein 1 (Homo sapiens) (Q00613 whole entry, looked up, the tested form may be a part): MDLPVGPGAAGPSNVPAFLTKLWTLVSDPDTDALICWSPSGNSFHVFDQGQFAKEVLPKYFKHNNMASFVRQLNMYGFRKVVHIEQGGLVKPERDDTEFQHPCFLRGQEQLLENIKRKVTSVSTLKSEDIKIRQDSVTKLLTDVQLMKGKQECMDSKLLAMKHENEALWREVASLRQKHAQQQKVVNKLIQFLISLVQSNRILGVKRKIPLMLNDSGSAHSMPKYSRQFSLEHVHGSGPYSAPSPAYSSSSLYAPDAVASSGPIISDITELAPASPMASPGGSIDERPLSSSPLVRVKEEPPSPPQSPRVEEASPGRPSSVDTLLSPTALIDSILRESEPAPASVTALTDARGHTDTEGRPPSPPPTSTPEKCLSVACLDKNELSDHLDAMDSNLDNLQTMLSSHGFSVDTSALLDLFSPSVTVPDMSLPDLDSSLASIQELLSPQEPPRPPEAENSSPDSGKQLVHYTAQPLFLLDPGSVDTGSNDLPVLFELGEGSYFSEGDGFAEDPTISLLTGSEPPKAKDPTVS
Chain of Hepatocyte nuclear factor 6 (Homo sapiens) (Q9UBC0 whole entry, looked up, the tested form may be a part): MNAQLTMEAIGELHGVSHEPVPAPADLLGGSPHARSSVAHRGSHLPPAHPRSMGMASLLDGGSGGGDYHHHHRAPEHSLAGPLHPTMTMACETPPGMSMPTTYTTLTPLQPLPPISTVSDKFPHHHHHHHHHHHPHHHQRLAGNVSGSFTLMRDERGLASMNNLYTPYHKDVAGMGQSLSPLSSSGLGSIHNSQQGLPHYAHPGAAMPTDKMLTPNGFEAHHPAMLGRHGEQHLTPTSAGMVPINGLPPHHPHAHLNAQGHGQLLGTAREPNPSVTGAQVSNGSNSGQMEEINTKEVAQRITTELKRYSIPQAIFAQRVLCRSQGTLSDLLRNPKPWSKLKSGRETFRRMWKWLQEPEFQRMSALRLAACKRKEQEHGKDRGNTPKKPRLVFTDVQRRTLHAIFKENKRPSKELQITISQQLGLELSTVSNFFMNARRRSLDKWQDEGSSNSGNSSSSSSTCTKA
Chain of Transcription factor E2F1 (Homo sapiens) (Q01094 whole entry, looked up): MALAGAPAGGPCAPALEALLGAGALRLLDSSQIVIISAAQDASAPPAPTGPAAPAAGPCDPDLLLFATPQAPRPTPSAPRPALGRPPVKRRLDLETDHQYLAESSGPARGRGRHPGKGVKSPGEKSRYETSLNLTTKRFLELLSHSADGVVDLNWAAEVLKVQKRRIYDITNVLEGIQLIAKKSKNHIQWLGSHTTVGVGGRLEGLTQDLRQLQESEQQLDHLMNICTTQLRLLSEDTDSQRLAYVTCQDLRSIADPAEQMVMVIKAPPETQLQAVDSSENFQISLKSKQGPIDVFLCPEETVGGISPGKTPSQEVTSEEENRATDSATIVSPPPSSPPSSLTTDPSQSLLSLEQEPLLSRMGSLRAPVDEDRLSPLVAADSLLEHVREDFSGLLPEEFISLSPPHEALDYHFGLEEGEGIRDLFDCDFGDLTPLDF
Chain of Bile acid receptor (Homo sapiens) (Q96RI1 whole entry, looked up): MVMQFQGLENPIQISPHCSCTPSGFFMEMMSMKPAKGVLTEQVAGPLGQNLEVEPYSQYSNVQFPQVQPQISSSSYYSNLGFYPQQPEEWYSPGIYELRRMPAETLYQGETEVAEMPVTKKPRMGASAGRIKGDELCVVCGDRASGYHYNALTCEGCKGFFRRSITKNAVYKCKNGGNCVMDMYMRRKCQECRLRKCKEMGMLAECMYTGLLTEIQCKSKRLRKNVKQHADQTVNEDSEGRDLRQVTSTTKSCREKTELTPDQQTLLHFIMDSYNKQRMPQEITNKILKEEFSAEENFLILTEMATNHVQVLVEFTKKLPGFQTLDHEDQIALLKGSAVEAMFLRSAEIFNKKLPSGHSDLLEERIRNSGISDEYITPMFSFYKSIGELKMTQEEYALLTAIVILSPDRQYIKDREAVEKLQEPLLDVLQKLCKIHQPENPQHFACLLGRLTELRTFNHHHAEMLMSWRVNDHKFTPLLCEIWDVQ

FC(F)(F)c1ccc(Cl)c(Cl)c1
not listed: [15] | [16] | [17] | [18] | [19] | [20]
inactive: all other assays above

CCOCC(C)O (stereo unspecified)
not listed: [4] | [10] | [11] | [20]
inactive: all other assays above

CCCCCCCCOS(=O)(=O)O
not listed: [15] | [20]
inactive: all other assays above

[O-]/[N+](=N\O)c1ccccc1
not listed: [9] | [15] | [17] | [18] | [20]
inactive: all other assays above

CC/C=C\CCCCO
not listed: [4] | [9] | [17] | [20]
inactive: all other assays above

O=Cc1ccccc1O
active: [20] 25.2 µM
not listed: [4] | [13] | [15] | [17]
inactive: all other assays above

CCOC(=O)COC(=O)c1ccccc1C(=O)OCC
not listed: [4] | [16] | [17] | [18]
inactive: all other assays above
